About 79,000 compounds went through this panel and 15% of them were active in at least one assay; those are over-represented in the sample as a whole. Calls of active or inactive are those of the source. Cut-off read from the data, not from the text of the source: active = growth inhibition above about 70%; inactive = the rest.
What was measured:
[1] = NCI Yeast Anticancer Drug Screen. Data for the mec2-1 strain (AID 157); conditions: S. cerevisiae mec2-1 strain, active compounds read high
Summary of the method: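 Readout is yeast growth inhibition, normalised to vehicle-treated controls, in the mec2-1 strain exposed to compound.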

[2] = NCI Yeast Anticancer Drug Screen. Data for the rad14 strain (AID 159);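 note: 0% = growth of vehicle-treated control cultures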; conditions: S. cerevisiae rad14 strain growth inhibition, active compounds read high
Summary of the method: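 A mutant yeast strain defective in DNA damage repair is treated with compound; inhibition of its growth is scored against untreated, vehicle-exposed cultures.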

[3] = NCI Yeast Anticancer Drug Screen. Data for the sgs1 mgt1 strain (AID 161);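 note: 0% = growth of cultures given vehicle only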; conditions: S. cerevisiae sgs1 mgt1 strain, active compounds read high
Summary of the method: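 Yeast cells carrying a defined DNA-repair defect were exposed to test compounds. Growth inhibition was measured relative to vehicle-treated controls.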

[4] = NCI Yeast Anticancer Drug Screen. Data for the CLN2oe strain (AID 163);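 note: 0% = growth of vehicle-only control cultures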; conditions: S. cerevisiae CLN2oe strain, active compounds read high
Summary of the method: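 Values reflect how much compound exposure reduced yeast growth, referenced to vehicle-exposed cells. Assay organism is a strain with a defined genetic change affecting cell-cycle control.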

[5] = NCI Yeast Anticancer Drug Screen. Data for the cln2 rad14 strain (AID 165);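 note: 0% = growth equal to vehicle treated cultures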; conditions: S. cerevisiae cln2 rad14 strain, active compounds read high
Summary of the method: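 Relative to vehicle controls, growth inhibition of compound-treated cln2 rad14 yeast was recorded.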

[6] = NCI Yeast Anticancer Drug Screen. Data for the bub3 strain (AID 167); conditions: S. cerevisiae bub3 mutant strain, active compounds read high
Summary of the method: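 Steps: expose the mutant yeast strain to compound; grow alongside vehicle-treated cultures; measure growth; express inhibition against the vehicle cultures.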

[7] = NCI Yeast Anticancer Drug Screen. Data for the wt2 strain (AID 169);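 note: 0% = growth of vehicle-treated yeast cultures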; conditions: S. cerevisiae wt2 strain growth inhibition, active compounds read high
Summary of the method: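 Values express reduction in yeast growth under compound treatment, referenced to vehicle-treated cells.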

[8] = NCI Yeast Anticancer Drug Screen. Data for the mlh1 strain (AID 171);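 note: 0% = growth of vehicle-treated control cultures of the same strain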; conditions: S. cerevisiae mlh1 strain growth inhibition, active compounds read high
Summary of the method: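 Steps: expose the defined-mutant yeast strain to compound; expose a parallel culture to vehicle; measure growth; express compound effect as inhibition relative to the vehicle culture.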

[9] = NCI Yeast Anticancer Drug Screen. Data for the sgs1 strain (AID 173);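 note: 0% = growth of vehicle-only control cultures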; conditions: S. cerevisiae sgs1 mutant, active compounds read high
Summary of the method: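 Treat defined-mutant yeast with compound; measure growth; calculate inhibition relative to vehicle-treated cells.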

[10] = NCI Yeast Anticancer Drug Screen. Data for the mlh1 rad18 strain (AID 175); conditions: S. cerevisiae mlh1 rad18 strain growth inhibition, active compounds read high
Summary of the method: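 Test agents were incubated with a yeast strain of defined genotype (DNA damage repair defect). Inhibition of growth was derived by comparison with vehicle-exposed cultures.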

[11] = NCI Yeast Anticancer Drug Screen. Data for the rad18 strain (AID 177); conditions: S. cerevisiae rad18 mutant growth inhibition, active compounds read high
Summary of the method: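 A genetically defined yeast mutant impaired in DNA damage repair was treated with test compounds, then its growth was measured against cultures receiving vehicle alone.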

[12] = NCI Yeast Anticancer Drug Screen. Data for the rad52 strain (AID 147);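 note: 0% = growth of vehicle-treated control cultures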; conditions: S. cerevisiae rad52 mutant growth inhibition, active compounds read high
Summary of the method: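 Screen used a yeast mutant impaired in DNA repair. After compound exposure, growth was measured. Values reflect inhibition compared with vehicle-treated cells.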

[13] = NCI Yeast Anticancer Drug Screen. Data for the wt1 strain (AID 149);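 note: 0% = growth of vehicle-treated wt1 cultures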; conditions: S. cerevisiae wt1 strain (SPY 50644) growth inhibition, active compounds read high
Summary of the method: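 Compounds are added to wt1 yeast cultures. Growth is then measured. Inhibition is expressed relative to vehicle-treated controls.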

[14] = NCI Yeast Anticancer Drug Screen. Data for the rad50EPP+ strain (AID 151);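 note: 0% = growth of vehicle-treated control cultures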; conditions: S. cerevisiae rad50 mutant strain, active compounds read high
Summary of the method: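 Exposing the rad50EPP+ strain to each compound, growth was compared with vehicle-only cultures to give inhibition.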

[15] = NCI Yeast Anticancer Drug Screen. Data for the mgt1 strain (AID 153); conditions: S. cerevisiae mgt1 mutant growth inhibition, active compounds read high
Summary of the method: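 Genetically defined yeast (mgt1) treated with compound; inhibition of growth expressed against vehicle-treated controls.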

[16] = NCI Yeast Anticancer Drug Screen. Data for the rad50 strain (AID 155);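 note: 0% = growth of vehicle-only cultures of the same strain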; conditions: S. cerevisiae rad50 strain growth inhibition, active compounds read high
Summary of the method: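 Inhibition values express reduced yeast growth in compound-treated cultures relative to vehicle-treated controls.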

[17] = at 5.0 µM (retest, dose inferred, filed as 0.5)
[18] = at 50.0 µM (retest, dose inferred, filed as 5.0)

Measured: growth inhibition

CCOC(=O)c1[nH]n(-c2ccccc2)c(=O)c1C=NC(=S)C(N)=S
active: [1]; at 33.0 µM 96% | [1]; [18] 88% | [1]; at 50.0 µM 90.7% | [1]; at 100.0 µM 97% | [2]; at 33.0 µM 95% | [2]; at 100.0 µM 97% | [3]; at 50.0 µM 91% | [4]; at 100.0 µM 97% | [5]; at 50.0 µM 90.4% | [6]; [18] 92% | [6]; at 100.0 µM 97% | [7]; at 100.0 µM 98% | [8]; at 33.0 µM 96% | [8]; at 100.0 µM 97% | [9]; at 33.0 µM 96% | [9]; at 100.0 µM 97% | [10]; [18] 92% | [10]; at 50.0 µM 86.3% | [11]; at 100.0 µM 97%
inactive: [1]; [17] -22% | [1]; at 11.0 µM -12% | [2]; at 1.2 µM -15% | [2]; at 3.7 µM -15% | [2]; at 11.0 µM -11% | [3]; [17] -4% | [3]; [18] 13% | [4]; at 1.2 µM -8% | [4]; at 3.7 µM -7% | [4]; at 11.0 µM 2% | [4]; at 33.0 µM 35% | [5]; [17] -4% | [5]; [18] 12% | [6]; at 1.2 µM -8% | [6]; at 3.7 µM -4% | [6]; [17] -27% | [6]; at 11.0 µM -8% | [6]; at 33.0 µM 8% | [6]; at 50.0 µM 60.2% | [7]; at 1.2 µM -2% | [7]; at 3.7 µM 0% | [7]; at 11.0 µM 7% | [7]; at 33.0 µM 46% | [8]; at 1.2 µM 22% | [8]; at 3.7 µM 16% | [8]; at 11.0 µM 43% | [9]; at 1.2 µM 21% | [9]; at 3.7 µM 27% | [9]; at 11.0 µM 41% | [10]; [17] -3% | [11]; at 1.2 µM 0% | [11]; at 3.7 µM -4% | [11]; at 11.0 µM 2% | [11]; at 33.0 µM 67%

CCOC(=O)COc1c(OC)cc(C2C3=C(COC3=O)Oc3cc4c(cc32)OCO4)cc1OC (stereo unspecified)
active: [5]; at 50.0 µM 71%
inactive: [12]; at 1.2 µM 2% | [12]; at 3.7 µM 1% | [12]; at 11.0 µM 0% | [12]; at 33.0 µM 8% | [12]; at 100.0 µM 23% | [13]; at 1.2 µM 1% | [13]; at 3.7 µM 2% | [13]; at 11.0 µM 4% | [13]; at 33.0 µM 3% | [13]; at 100.0 µM 6% | [14]; at 1.2 µM -2% | [14]; at 3.7 µM -16% | [14]; at 11.0 µM -22% | [14]; at 33.0 µM -11% | [14]; at 100.0 µM 15% | [15]; at 1.2 µM -3% | [15]; at 3.7 µM 2% | [15]; at 11.0 µM 0% | [15]; at 33.0 µM 16% | [15]; at 100.0 µM 8% | [16]; at 1.2 µM 1% | [16]; at 3.7 µM 0% | [16]; [17] -4% | [16]; at 11.0 µM 1% | [16]; at 33.0 µM 3% | [16]; [18] -1% | [16]; at 50.0 µM 2.85% | [16]; at 100.0 µM 8% | [1]; at 1.2 µM -1% | [1]; at 3.7 µM 0% | [1]; [17] -8% | [1]; at 11.0 µM -2% | [1]; at 33.0 µM 1% | [1]; [18] -4% | [1]; at 50.0 µM 26.8% | [1]; at 100.0 µM 17% | [2]; at 1.2 µM -3% | [2]; at 3.7 µM -3% | [2]; at 11.0 µM 0% | [2]; at 33.0 µM 4% | [2]; at 100.0 µM 15% | [3]; [17] -9% | [3]; [18] 19% | [3]; at 50.0 µM 14.7% | [4]; at 1.2 µM -2% | [4]; at 3.7 µM -3% | [4]; at 11.0 µM 5% | [4]; at 33.0 µM 2% | [4]; at 100.0 µM 10% | [5]; [17] -1% | [5]; [18] 29% | [6]; at 1.2 µM -4% | [6]; at 3.7 µM 0% | [6]; [17] -13% | [6]; at 11.0 µM 0% | [6]; at 33.0 µM 6% | [6]; [18] 19% | [6]; at 50.0 µM 28.2% | [6]; at 100.0 µM 13% | [7]; at 1.2 µM 0% | [7]; at 3.7 µM 0% | [7]; at 11.0 µM 1% | [7]; at 33.0 µM 3% | [7]; at 100.0 µM 12% | [8]; at 1.2 µM 1% | [8]; at 3.7 µM -1% | [8]; at 11.0 µM -1% | [8]; at 33.0 µM 2% | [8]; at 100.0 µM 12% | [9]; at 1.2 µM 0% | [9]; at 3.7 µM 2% | [9]; at 11.0 µM 1% | [9]; at 33.0 µM 9% | [9]; at 100.0 µM 28% | [10]; [17] -10% | [10]; [18] 49% | [10]; at 50.0 µM -4.55% | [11]; at 1.2 µM 0% | [11]; at 3.7 µM -2% | [11]; at 11.0 µM -11% | [11]; at 33.0 µM -2% | [11]; at 100.0 µM 3%
